For ten molecules, outcome and AC50 results are on record in PubChem BioAssay (EPA / NIEHS).

Inconclusive results are not listed. Active and inactive are the calls of the source. The calls were made as follows: active = hit-call score of the fitted dose curve at least 0.9, where 1 is the maximum; inconclusive = response in the unintended direction; inactive = score below 0.9.

The target in experiment [1] is Estrogen receptor beta (Homo sapiens) (UniProt Q92731). As to the kind of experiment: OT_ER_ERbERb_0480: Odyssey Thera (OT) 8-hour HEK293T Protein-Complementation Assay for Estrogen Receptor-beta/-beta Homodimer (AID 2283357).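 Also: active means signal gain over DMSO baseline.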 Summed up: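 Fluorescence gain from complemented reporter fragments on ER-beta LBD homodimer in HEK293T was quantified against DMSO controls after 8 h treatment, fixation in 4% formaldehyde and Draq5 staining.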

Experiment [2] has as its target Nuclear receptor subfamily 1 group I member 2 (Homo sapiens) (UniProt O75469). As to the kind of experiment: NVS_NR_hPXR: NovaScreen (NVS) Nuclear Receptor Binding Assay for human Pregnane X Receptor (PXR) (AID 2283365).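 Also: a drop in FRET signal versus DMSO baseline means the compound binds.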 The procedure, abridged:
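Cell-free TR-FRET binding assay with extracted human PXR protein, read 2 h after dosing. Primary screen run in duplicate at 25 uM, actives followed in concentration series; loss of signal fitted against DMSO baseline.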

For experiment [3], the target named is Glucocorticoid receptor (Homo sapiens) (UniProt P04150). As to the kind of experiment: NVS_NR_hGR: NovaScreen (NVS) Nuclear Receptor Binding Assay for human Glucocorticoid Receptor (GR) (AID 2283363).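 As to AC50: activity is loss of specific radioligand binding signal relative to DMSO.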 The procedure, abridged:
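Single-readout cell-free binding: radioligand plus extracted receptor, 16-hour dosing, filter radiodetection; 25 uM duplicate primary, concentration series secondary.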

Sequence of Nuclear receptor subfamily 1 group I member 2 (Homo sapiens) (O75469 whole entry, looked up): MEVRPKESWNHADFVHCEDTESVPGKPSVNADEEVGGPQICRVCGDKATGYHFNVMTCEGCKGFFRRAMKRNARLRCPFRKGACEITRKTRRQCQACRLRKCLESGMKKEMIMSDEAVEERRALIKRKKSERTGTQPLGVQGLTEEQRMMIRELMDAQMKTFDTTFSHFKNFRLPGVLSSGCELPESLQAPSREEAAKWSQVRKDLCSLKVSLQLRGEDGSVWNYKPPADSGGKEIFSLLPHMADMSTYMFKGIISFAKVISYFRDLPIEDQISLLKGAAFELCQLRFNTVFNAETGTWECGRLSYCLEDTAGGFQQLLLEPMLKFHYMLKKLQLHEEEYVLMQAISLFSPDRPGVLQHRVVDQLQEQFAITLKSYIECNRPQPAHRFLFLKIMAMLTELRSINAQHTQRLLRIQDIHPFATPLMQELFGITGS
Sequence of Estrogen receptor beta (Homo sapiens) (Q92731 whole entry, looked up, the tested form may be a part): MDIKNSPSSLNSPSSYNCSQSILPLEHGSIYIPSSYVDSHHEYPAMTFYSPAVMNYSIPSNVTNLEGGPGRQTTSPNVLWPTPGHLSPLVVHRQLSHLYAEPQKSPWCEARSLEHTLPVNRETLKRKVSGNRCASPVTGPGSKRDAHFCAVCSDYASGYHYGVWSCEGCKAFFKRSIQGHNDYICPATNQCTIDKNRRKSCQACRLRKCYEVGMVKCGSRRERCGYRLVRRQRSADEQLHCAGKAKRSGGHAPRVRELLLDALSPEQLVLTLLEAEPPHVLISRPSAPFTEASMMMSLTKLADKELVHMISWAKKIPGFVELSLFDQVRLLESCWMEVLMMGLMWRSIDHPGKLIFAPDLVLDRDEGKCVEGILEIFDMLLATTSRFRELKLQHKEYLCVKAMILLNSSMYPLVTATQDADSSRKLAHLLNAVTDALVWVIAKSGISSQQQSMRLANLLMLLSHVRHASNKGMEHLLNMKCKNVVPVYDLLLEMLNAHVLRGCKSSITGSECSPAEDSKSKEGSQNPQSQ
Sequence of Glucocorticoid receptor (Homo sapiens) (P04150 whole entry, looked up): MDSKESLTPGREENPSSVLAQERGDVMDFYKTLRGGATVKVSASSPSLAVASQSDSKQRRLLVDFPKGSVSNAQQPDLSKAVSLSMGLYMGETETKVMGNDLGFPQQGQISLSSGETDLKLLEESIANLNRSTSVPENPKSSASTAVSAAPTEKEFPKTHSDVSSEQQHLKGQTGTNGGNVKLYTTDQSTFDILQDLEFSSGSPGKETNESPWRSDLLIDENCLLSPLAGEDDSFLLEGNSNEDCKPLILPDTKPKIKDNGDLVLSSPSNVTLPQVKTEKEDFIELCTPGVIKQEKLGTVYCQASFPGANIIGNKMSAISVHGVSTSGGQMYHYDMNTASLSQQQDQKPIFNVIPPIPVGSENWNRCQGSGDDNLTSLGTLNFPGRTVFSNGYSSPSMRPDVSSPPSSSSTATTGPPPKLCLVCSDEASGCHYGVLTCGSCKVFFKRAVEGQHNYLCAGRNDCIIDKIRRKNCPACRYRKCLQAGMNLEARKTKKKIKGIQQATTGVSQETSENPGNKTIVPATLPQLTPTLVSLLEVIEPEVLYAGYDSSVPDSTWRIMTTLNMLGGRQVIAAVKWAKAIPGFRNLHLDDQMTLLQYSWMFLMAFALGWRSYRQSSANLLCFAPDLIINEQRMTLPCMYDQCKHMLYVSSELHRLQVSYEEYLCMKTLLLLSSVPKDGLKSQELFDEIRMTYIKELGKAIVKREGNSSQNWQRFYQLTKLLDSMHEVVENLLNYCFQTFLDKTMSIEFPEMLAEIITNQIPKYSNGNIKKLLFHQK

For `CCCCCCCCCCCCS`, the call in experiment [1] and in experiment [2] was inactive.

A word on the AC50: it is the midpoint of the concentration-response curve, whichever way the signal moves. Regarding `O=S1(=O)CC(Cl)(Cl)C(Cl)(Cl)C1`, the concentration at half-maximal activity (AC50) in experiment [3] is 25 µM (active).

On to `CC1(C)CC(=O)CC(C)(C)N1`, for which the outcome in experiment [3] was inactive.

`CCNC(=S)NCC`: the outcome in experiment [1] and in experiment [2] was inactive.

On to `CCCCCCOc1ccc(O)cc1`, for which, in experiment [1], the concentration at half-maximal activity (AC50) is 11.9 µM (active). For the same molecule, the call in experiment [2] was inactive.

As to `C=CC(O)CCCCC` (stereo not given), the outcome in experiment [2] was inactive.

`CC(C)C(=O)c1ccccc1`: in experiment [2], the molecule was classed as inactive.

Regarding `C=CC(=O)OCC(CO)(COC(=O)C=C)COC(=O)C=C`, the AC50 in experiment [3] was 4.96 µM (active).

Regarding `CCCCC/C=C\C=C\C(=O)OCC`, the molecule was called inactive in experiment [1]. Further, the AC50 in experiment [2] is 9.24 µM (active).

Regarding `[O-]/[N+](=N\O)c1ccccc1`, the outcome in experiment [1] and in experiment [2] was inactive.
